Results on 97 compounds are retold here after PubChem BioAssay AID1626 (SRMLSC, 2009).

SMILES strings stand for the structures. Where “and” joins values, the source holds several entries; their conditions need not be identical. Equal entries are not always repeated. Among all 220,000 compounds or so, about 2,000 (0.91%) were called active. About 2% were inconclusive and are not listed. The list is a sample of the results. Results with a measured potency or affinity are listed apart. A number with no mark means an inactive call. Cut-off read from the data, not from the text of the source: inconclusive = inhibition above about 80% without an active follow-up result; inactive = below that; test concentration not stated here.

A word on the inhibition: it is the drop in the measured response relative to a control, in per cent.

The nature of the test: M. tuberculosis H37Rv growth inhibitors, H37Rv strain (AID 1626).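 Note: bacteria incubated seven days before Alamar blue readout; 0% = bacteria only wells and 100% = bacteria with antibiotic wells.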 Conditions: stronger effect = higher value, concentration not given here.
As for `CCCn1nnnc1NC(=O)COc1ccc(CC)cc1`, the inhibition is 0.65%.

As to `CC(=O)N1N=C(c2cccnc2)OC1c1ccccc1Cl` (configuration not stated), the inhibition is 2.68%.

As to `CC(C)CC(=O)Nc1ccc2ccccc2c1`, the inhibition was 85.1% and -4.53%.

On to `CCCCC(=O)Nc1ccc(C)c(O)c1`, for which the inhibition was 2.73%.

With `COc1ccc(N/C(C)=C/C(=S)Nc2ccccc2)cc1`, the inhibition was 29.2%.

On to `Cc1ccc(NC(=O)COC(=O)/C=C/c2cccs2)cc1`, for which the inhibition was -0.47%.

For the compound `C/C(=C\C(=S)Nc1ccccc1)Nc1ccccc1`, the inhibition is 4.78%.

Turning to `NC(=O)c1ccc(NC(=O)COC(=O)/C=C/c2cccs2)cc1`, the inhibition is -2.1%.

As for `O=C(CS)Nc1ccc2ccccc2c1`, the inhibition was -9.08%.

As to `CCCCC(=O)Nc1cccc(NC(=O)CC)c1`, the inhibition is 3.01%.

For the compound `O=S(=O)(CCOc1ccccc1)c1nc2ccccc2[nH]1`, the inhibition was -6.66%.

As to `COCCCn1c(SCC(=O)Nc2nc3ccccc3s2)nnc1-c1ccoc1C`, the inhibition is 4.35%.

Turning to `Cc1cc(C)c(S(=O)(=O)N2CCCCC2)c(C)c1N(C)S(=O)(=O)c1ccc(Cl)cc1`, the inhibition was 1.13%.

Consider `CCOc1nc(C)ccc1-c1noc(CC)n1`, for which the inhibition is -1.19%.

As for `CCOC(=O)C1CSC(CC(=O)Nc2ccc(Cl)cc2)C(=O)N1` (configuration not stated), the inhibition is -6.13%.

With `OC1(CNCc2cn[nH]c2-c2cc3ccccc3o2)CCCCC1`, the inhibition is -6.25%.

As to `COc1cccc(-n2c(SCc3c(C)noc3C)nnc2-c2cccc(S(=O)(=O)N(C)C)c2)c1`, the inhibition is 4.97%.

For the compound `Cc1ccccc1OCc1csc(N)n1`, the inhibition was 3.59%.

On to `CN=C(C)c1c(O)c2ccccc2oc1=O`, for which the inhibition is -1.28%.

With `CC(C)N(C(=O)Cn1c(SCC(=O)Nc2nccs2)nc2ccccc21)C(C)C`, the inhibition is 0.44%.

In the case of `CC(=O)N1N=C(c2cccc(Br)c2)OC12CCCC2`, the inhibition is -8.1%.

As for `CC(=O)CC(=O)Nc1ccc(Nc2ccccc2)cc1`, the inhibition is 6.81%.

Take `CCC(=O)Nc1ccc(-c2csc(C)n2)cc1`: the inhibition is 45.9%.

Regarding `Cc1nc(-c2ccc(NC(=O)CC(C)C)cc2)cs1`, the inhibition is 31.2%.

Consider `CC(=O)Nc1ccc2ccccc2c1`, for which the inhibition is 12.4%.

In the case of `CCOC(=O)C(C(=O)OCC)C(Nc1ccccc1)c1ccccc1` (configuration not stated), the inhibition was 1.08%.

Turning to `CCOC(=O)CS(=O)(=O)c1ccc2ccccc2c1`, the inhibition was -12.2%.

On to `O=C(Nc1ccc(Cl)c([N+](=O)[O-])c1)ONC1=NCCCCC1`, for which the inhibition is 0.03%.

Regarding `CCCNC(=O)NC(=O)CN1C(=O)NC(C)(c2ccc(C)cc2)C1=O` (configuration not stated), the inhibition was -1.35%.

As to `CC(C(N)=O)N1C(=O)C2C3C=CC(C3)C2C1=O` (configuration not stated), the inhibition is -3.12%.

With `Cc1ccc(-c2cc(C(=O)NCc3cccnc3)no2)cc1`, the inhibition was 3.89%.

As for `Cc1ccc(NC(=S)NCCc2c[nH]c3ccccc23)c(C)c1`, the inhibition is 4.17%.

Consider `Cc1c(/C=C/C(=O)c2cccs2)cnn1C`, for which the inhibition is -1.78%.

In the case of `Cc1nn(C)cc1/C=C/C(=O)c1cccs1`, the inhibition was 2.82%.

In the case of `CCN(CC)C(=S)SCC(=O)Nc1ncc2c(n1)CC(C)(C)CC2=O`, the inhibition is 1.56%.

Turning to `CC(=O)C1=C(C)NC(SCC(=O)c2ccc(Cl)cc2Cl)=C(C#N)C1c1ccco1` (configuration not stated), the inhibition was 12.4%.

On to `CC(=O)C1=C(C)NC(SCc2ccc(C#N)cc2)=C(C#N)C1c1ccco1` (configuration not stated), for which the inhibition was -1.27%.

As to `CC(=O)C1=C(C)NC(SCC(=O)c2ccccc2)=C(C#N)C1c1ccco1` (configuration not stated), the inhibition was 43.6%.

As for `CC1=C(C(=O)Nc2ccccc2)C(c2ccco2)C(C#N)=C(SCC(=O)Nc2cccc(C)c2C)N1` (configuration not stated), the inhibition is 4.09%.

In the case of `CCOc1ccccc1NC(=O)CSC1=C(C#N)C(c2ccco2)C(C(=O)Nc2nc3ccccc3s2)=C(C)N1` (configuration not stated), the inhibition was 49.1%.

Regarding `CC(=O)C1=C(C)NC(SCC(=O)c2ccc(Cl)cc2)=C(C#N)C1c1ccco1` (configuration not stated), the inhibition was 50%.

Take `CC(=O)C1=C(C)NC(SCC(=O)c2cc(Cl)ccc2Cl)=C(C#N)C1c1ccco1` (configuration not stated): the inhibition was 15.3%.

Take `CC(=O)C1=C(C)NC(SCC(N)=O)=C(C#N)C1c1ccco1` (configuration not stated): the inhibition was -4.99%.

With `CN1CCN(C(=O)c2cc3nc(-c4ccc(F)cc4)cc(C(F)(F)F)n3n2)CC1`, the inhibition is -1.56%.

Regarding `CC(C)OP(=O)(OC(C)C)C(O)c1ccc(Br)cc1` (configuration not stated), the inhibition was -5.46%.

For `O=S(=O)(c1ccc(Cl)s1)N1CCC(Cc2ccccc2)CC1`, the inhibition is -5.95%.

For `O=C(Nc1cccc([N+](=O)[O-])c1)c1ccc(N2CCCC2=O)cc1`, the inhibition was 3.44%.

For the compound `COc1cc(C(=O)NNC(=O)c2ccoc2C)cc(OC)c1OC`, the inhibition was -3.54%.

On to `COc1ccc(C)cc1NC(=O)COC(=O)C1CCN(C(=O)c2ccc(Cl)cc2)CC1`, for which the inhibition is 3.93%.

Turning to `Cc1ccc(NC(=O)Cn2c(O)c(N=NC(=O)c3ccncc3)c3ccccc32)cc1`, the inhibition is -1.42%.

Regarding `O=C(C1CCCCC1)N1CCN(C(=O)C2CCCCC2)CC1`, the inhibition was -1.95%.

`CCc1c(C)c(C#N)c2[nH]c3ccccc3n2c1=S`: the inhibition is -5.86%.

On to `Cc1c(CCC(=O)O)c(=O)n2c([nH]c3ccccc32)c1C#N`, for which the inhibition was -32.2%.

For the compound `Cc1c(CCC(C)C)c(=O)n2c([nH]c3ccccc32)c1C#N`, the inhibition is 5.47%.

On to `CCc1cc(=S)n2c([nH]c3ccccc32)c1C#N`, for which the inhibition was -2.47%.

For `COc1c(O)ccc2cnn(-c3ccccc3C)c(=O)c12`, the inhibition is -8.74%.

`CC1CC(C)CN(CC(O)COCCOc2ccc(Br)cc2)C1` (configuration not stated): the inhibition is 0.51%.

Take `CCCCN1CC[C@H]2C=CC[C@@H](C(=O)Nc3ccccc3)[C@H]2C1=O`: the inhibition is -7.03%.

`c1ccc(-c2cc3c(ccc4nonc43)nn2)cc1`: the inhibition is -7.6%.

Consider `Cn1c(-c2ccccc2)cc(=O)c2ccccc21`, for which the inhibition was 1.71%.

For `COc1ccc2c(c1)c(=O)cc(-c1ccccc1)n2C`, the inhibition is -2.37%.

Consider `[O-][n+]1onc2c3ccnnc3ccc21`, for which the inhibition was 58.6%.

As for `CCCCCC(=O)N/N=C(\C)c1ccc(N2CCCCC2)cc1`, the inhibition is -2.51%.

`CCOc1ccc2cc(C3CC(c4ccco4)=NN3S(C)(=O)=O)c(=O)[nH]c2c1` (configuration not stated): the inhibition was 0.83%.

Take `COc1ccccc1OCCSc1nc2ccccc2n1CCO`: the inhibition was -6.33%.

For `O=C1CC(NCc2ccc(F)cc2)C(=O)N1c1ccccc1` (configuration not stated), the inhibition was -1.25%.

As for `CCOC(=O)N1CCN(C(=O)C2CCN(S(=O)(=O)c3ccc(C)cc3)CC2)CC1`, the inhibition is -7.16%.

For `COc1ccccc1-n1c(SCC(=O)N2CCOCC2)nc(O)c(Cc2ccccc2)c1=O`, the inhibition was -3.87%.

As to `C[C@@H]1C=C[C@](Cc2ccccc2)(C(=O)NCC2CC2)N1C(=O)c1ccccc1`, the inhibition is -23%.

Take `COc1ccccc1CC(=O)Nc1cc2oc3ccccc3c2cc1OC`: the inhibition was -9.4%.

In the case of `COc1cc2c(cc1NC(=O)COc1ccccc1OC)oc1ccccc12`, the inhibition is 0.28%.

For the compound `COc1ccccc1NC(=S)NCc1ccc2c(c1)OCO2`, the inhibition is 7.62%.

Take `COc1cc2c(cc1NC(=O)c1ccc3c(c1)OCO3)oc1ccccc12`: the inhibition is -1.46%.

`O=C(CN(C(=O)Cn1nnc(-c2ccc(F)cc2)n1)C1CCCC1)NC1CCCC1`: the inhibition was 0.92%.

As for `O=[N+]([O-])c1ccc(N2CCN(C(=S)c3cccc([N+](=O)[O-])c3)CC2)cc1`, the inhibition was 1.74%.

Turning to `CCN(C1CCCCC1)S(=O)(=O)c1ccc(C(=O)O)cc1`, the inhibition was -11.6%.

Consider `CCO[C@H]1OC(C(=O)N2CCOCC2)=C[C@@H](c2ccccc2)[C@@H]1CCCO`, for which the inhibition was 0.78%.

As to `Cc1ccccc1OCCn1cc(C(=O)C(=O)N2CCOCC2)c2ccccc21`, the inhibition is 5.53%.

As for `O=C(CO/N=C/c1ccccc1Cl)N1CCCc2ccccc21`, the inhibition is 4.05%.

As for `COc1ccccc1N1CCN(C(=O)C(Sc2ccccc2)c2ccccc2)CC1` (configuration not stated), the inhibition was -2.82%.

`CCOC(=O)c1sc(-c2ccc(C(F)(F)F)cc2)nc1O`: the inhibition was -1.38%.

For `CC(=O)c1csc(COc2ccc(Cl)cc2)n1`, the inhibition is -4.98%.

`CCOC(=O)c1csc(NC(=O)COc2ccc(Cl)cc2Cl)n1`: the inhibition was -7.94%.

In the case of `CCOC(=O)c1csc(COc2ccccc2Cl)n1`, the inhibition was -4.66%.

As to `CCC(=O)NNC(=O)c1cc(COc2cc(Cl)cc(Cl)c2)on1`, the inhibition is 13.9%.

As to `Cc1onc(C(=O)NN)c1-c1csc(COc2ccc(Cl)cc2)n1`, the inhibition is -10.6%.

On to `CC(C)NC(=O)NNC(=O)c1cc(COc2cc(Cl)cc(Cl)c2)on1`, for which the inhibition was -6.1%.

On to `Cc1nc(-c2cc(-c3nc(-c4ccc(C(F)(F)F)cc4)no3)no2)cs1`, for which the inhibition is 7.08%.

`O=C(/C=C/c1ccccc1[N+](=O)[O-])N1CCN(c2ccccc2F)CC1`: the inhibition is 4.82%.

With `O=C(O)c1ccc(S(=O)(=O)N2CCC(c3nc(-c4ccccc4Cl)no3)CC2)cc1`, the inhibition was -8.76%.

With `O=C(COC(=O)/C=C/c1ccc(Br)o1)Nc1ccccc1F`, the inhibition is 8.52%.

With `Cc1ccc(C2=NC(=O)/C(=C/c3cc(O)c(O)c(Br)c3)S2)cc1`, the inhibition is -2.49%.

Consider `Cn1ncc2c(NCc3cccc(C(F)(F)F)c3)c(C(=O)O)cnc21`, for which the inhibition was -1.6%.

Turning to `CCN(CC)C1CCN(C(=O)CCc2nnc(CCCCc3ccccc3)o2)C1` (configuration not stated), the inhibition is -6.99%.

With `Cc1csc2c(N3CCN(C(=O)c4ccc(C(C)(C)C)cc4)CC3)ncnc12`, the inhibition is 5.47%.

Regarding `CCCC(=O)Nc1cc(-c2nn(C)c(=O)c3ccccc23)ccc1N1CCOCC1`, the inhibition was -6.76%.

Take `CCCn1c(N)c(C(=O)CN2CCc3ccccc3C2)c(=O)n(C)c1=O`: the inhibition was 0.315%.
